Assay results from PubChem BioAssay.
Calls of active or inactive are those of the source.

Key:
[1] = binders of probe aFSTL3 on microarray, primary screen, stem cell growth factor project, biochemical, small-molecule microarray, fluorescence 635/667 (AID 1064); conditions: higher = more signal;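 note: measures binding of the biotinylated anti-FSTL3 antibody to printed compounds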
[2] = binders from COS7 lysate, DM2A8 probe, primary screen, torsin A project, cell lysate, small-molecule microarray, fluorescence 635/667 (AID 1065); conditions: higher = more signal, COS7 lysate expressing mutant human TOR1A
[3] = binders of probe aFGF2 on microarray, primary screen, stem cell growth factor project, biochemical, small-molecule microarray, fluorescence 635/667 (AID 1067); conditions: higher = more signal;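 note: measures binding of biotinylated aFGF2 protein to printed compounds on slides; z-score merges feature fluorescence and signal-to-noise across triplicate slides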
[4] = binders of probe aFGF10 on microarray, primary screen, stem cell growth factor project, biochemical, small-molecule microarray, fluorescence 635/667 (AID 1071); conditions: higher = more signal;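 note: score merges 667 nm spot intensity and signal to noise from triplicate slides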
[5] = target: Neurogenic locus notch homolog protein 2 (Homo sapiens) (UniProt Q04721); assay: Notch2 binders on small-molecule microarrays, primary screen, biochemical, small-molecule microarray, 635 nm fluorescence, stem cell growth factors (AID 1073); conditions: Notch2 binding, higher = more signal
Neurogenic locus notch homolog protein 2 (Homo sapiens), sequence (Q04721 whole entry, looked up, canonical isoform): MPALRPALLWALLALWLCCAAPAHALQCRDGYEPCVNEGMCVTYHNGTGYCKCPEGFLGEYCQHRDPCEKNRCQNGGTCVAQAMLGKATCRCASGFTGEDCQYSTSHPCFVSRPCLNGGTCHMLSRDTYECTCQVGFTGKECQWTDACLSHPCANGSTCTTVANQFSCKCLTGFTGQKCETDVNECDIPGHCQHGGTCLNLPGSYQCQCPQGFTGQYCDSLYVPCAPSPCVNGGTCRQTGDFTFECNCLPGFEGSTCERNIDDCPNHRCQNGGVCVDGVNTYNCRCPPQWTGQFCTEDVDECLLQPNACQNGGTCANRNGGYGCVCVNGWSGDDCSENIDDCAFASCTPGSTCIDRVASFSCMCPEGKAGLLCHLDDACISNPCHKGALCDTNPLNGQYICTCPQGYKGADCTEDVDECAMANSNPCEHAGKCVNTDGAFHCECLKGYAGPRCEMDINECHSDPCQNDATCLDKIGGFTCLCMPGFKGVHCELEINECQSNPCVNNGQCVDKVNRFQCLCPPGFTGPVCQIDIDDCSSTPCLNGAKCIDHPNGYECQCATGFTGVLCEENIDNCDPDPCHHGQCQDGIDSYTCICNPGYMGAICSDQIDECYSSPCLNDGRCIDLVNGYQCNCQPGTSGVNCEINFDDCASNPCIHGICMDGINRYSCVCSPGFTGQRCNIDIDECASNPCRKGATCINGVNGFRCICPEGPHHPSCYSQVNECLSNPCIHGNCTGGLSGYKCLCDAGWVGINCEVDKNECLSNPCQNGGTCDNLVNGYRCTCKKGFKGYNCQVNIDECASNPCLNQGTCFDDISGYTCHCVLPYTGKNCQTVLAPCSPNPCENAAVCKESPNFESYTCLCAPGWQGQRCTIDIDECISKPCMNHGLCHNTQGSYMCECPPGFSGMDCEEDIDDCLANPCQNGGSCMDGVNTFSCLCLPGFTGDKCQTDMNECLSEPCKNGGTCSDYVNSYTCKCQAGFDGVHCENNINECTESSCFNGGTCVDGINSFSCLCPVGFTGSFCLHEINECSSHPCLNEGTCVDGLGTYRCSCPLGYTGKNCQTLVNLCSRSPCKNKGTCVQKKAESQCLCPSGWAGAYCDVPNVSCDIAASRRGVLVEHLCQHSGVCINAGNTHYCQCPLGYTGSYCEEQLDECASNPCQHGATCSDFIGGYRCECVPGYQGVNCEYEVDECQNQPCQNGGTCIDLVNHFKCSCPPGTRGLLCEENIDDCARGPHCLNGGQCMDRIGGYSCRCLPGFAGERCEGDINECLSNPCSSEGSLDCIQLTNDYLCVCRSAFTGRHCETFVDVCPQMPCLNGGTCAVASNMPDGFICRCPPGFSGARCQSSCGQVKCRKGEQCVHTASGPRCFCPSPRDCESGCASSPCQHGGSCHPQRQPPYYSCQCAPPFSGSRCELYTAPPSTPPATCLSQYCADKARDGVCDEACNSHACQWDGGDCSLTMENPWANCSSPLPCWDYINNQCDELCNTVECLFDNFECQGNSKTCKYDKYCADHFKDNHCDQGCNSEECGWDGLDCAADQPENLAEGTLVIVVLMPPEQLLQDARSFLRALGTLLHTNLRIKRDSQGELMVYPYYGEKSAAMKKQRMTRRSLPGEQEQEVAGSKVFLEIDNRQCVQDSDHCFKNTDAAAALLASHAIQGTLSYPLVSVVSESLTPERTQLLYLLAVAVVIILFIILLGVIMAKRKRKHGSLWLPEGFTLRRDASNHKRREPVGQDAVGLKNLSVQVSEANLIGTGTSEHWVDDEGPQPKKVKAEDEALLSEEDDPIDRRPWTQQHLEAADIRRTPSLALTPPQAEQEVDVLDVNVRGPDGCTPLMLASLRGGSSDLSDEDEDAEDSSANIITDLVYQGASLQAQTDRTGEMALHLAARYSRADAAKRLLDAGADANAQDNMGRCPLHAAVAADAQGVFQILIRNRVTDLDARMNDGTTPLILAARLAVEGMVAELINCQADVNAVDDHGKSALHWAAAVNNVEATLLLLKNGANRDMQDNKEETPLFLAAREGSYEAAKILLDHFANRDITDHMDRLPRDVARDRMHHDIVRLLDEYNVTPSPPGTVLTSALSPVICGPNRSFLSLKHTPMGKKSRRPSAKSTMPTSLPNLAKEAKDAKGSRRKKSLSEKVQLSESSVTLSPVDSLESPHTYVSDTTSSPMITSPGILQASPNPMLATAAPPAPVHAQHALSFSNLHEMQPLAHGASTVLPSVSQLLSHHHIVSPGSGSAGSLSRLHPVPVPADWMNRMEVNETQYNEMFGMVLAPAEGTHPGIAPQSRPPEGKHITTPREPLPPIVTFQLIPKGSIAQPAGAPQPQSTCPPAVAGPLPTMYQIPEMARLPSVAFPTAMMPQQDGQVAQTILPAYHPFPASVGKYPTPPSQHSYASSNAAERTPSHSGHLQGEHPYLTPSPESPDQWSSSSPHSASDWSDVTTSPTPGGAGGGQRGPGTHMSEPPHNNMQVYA

[6] = target: Pro-neuregulin-1, membrane-bound isoform (Homo sapiens) (UniProt Q02297); assay: NRG1 binders on small-molecule microarrays, primary screen, psychiatric disease protein project, biochemical, small-molecule microarray, fluorescence 635/667 (AID 1075); conditions: NRG1 binding, 635 nm fluorescence, higher = more signal;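 note: score combines 667 nm spot fluorescence with signal to noise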
Pro-neuregulin-1, membrane-bound isoform (Homo sapiens), sequence (Q02297 whole entry, looked up, the tested form may be a part, canonical isoform): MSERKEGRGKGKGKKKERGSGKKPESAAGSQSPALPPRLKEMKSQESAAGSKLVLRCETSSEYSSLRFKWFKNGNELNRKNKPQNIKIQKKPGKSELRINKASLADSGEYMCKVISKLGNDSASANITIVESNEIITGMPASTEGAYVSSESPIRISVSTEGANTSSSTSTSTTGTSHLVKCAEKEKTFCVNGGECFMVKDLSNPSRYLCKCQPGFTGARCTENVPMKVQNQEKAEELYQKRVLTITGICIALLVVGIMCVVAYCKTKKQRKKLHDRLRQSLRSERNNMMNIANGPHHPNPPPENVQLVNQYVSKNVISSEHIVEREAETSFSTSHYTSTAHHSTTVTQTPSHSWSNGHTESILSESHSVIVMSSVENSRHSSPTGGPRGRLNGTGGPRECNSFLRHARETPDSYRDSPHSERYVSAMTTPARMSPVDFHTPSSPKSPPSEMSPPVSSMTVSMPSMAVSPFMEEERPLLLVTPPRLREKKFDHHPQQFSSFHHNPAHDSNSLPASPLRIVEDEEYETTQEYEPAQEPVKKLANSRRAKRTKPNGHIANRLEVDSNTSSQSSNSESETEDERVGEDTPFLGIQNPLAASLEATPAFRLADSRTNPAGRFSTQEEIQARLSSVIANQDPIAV

[7] = tested on: Neuregulin-1 EGF-like domain; assay: binders of neuregulin-1 EGF-like domain, primary screen, biochemical, small-molecule microarray, 635 nm fluorescence (AID 1081); conditions: small-molecule microarray binding, higher = more signal;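 note: binding of the protein to compounds printed on small-molecule microarray slides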
[8] = FRG1 promoter luciferase signal modulators, primary screen, FRG1 inhibition for FSHD, cell-based, C2C12 myotubes, firefly/Renilla luciferase, luminescence (AID 1084); conditions: higher = more signal, called active from +8 up or from −8 down
[9] = binders of probe aFST on microarray, primary screen, stem cell growth factor project, biochemical, small-molecule microarray, fluorescence 635/667 (AID 1086); conditions: higher = more signal;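 note: score merges 667 nm fluorescence with signal-to-noise of each printed compound spot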
[10] = binders of probe aHhip on microarray, primary screen, stem cell growth factor project, biochemical, small-molecule microarray, fluorescence 635/667 (AID 1087); conditions: higher = more signal;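 note: score merges spot fluorescence at 667nm with spot signal to noise ratio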
[11] = tested on: PRMT1 (protein arginine N-methyltransferase 1); assay: PRMT1 binders on small-molecule microarrays, primary screen, biochemical, small-molecule microarray, 635 nm fluorescence (AID 1088); conditions: small-molecule microarray binding, higher = more signal;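 note: binding of Prmt1 protein to compounds spotted on small-molecule microarray slides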
[12] = yeast growth modulation, basal conditions, primary screen, YJM789 clinical isolate, OD600, 24 h (AID 1089);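 note: growth of clinical yeast isolate S. cerevisiae YJM 789 seeded 1000 cells per well; test concentration not given here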; conditions: S. cerevisiae YJM789 growth, higher = more signal, called active from +8 up or from −8 down
[13] = fission yeast growth modulation, primary screen, strain 972, OD600, 24 h, no modulator (AID 1090);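 note: basal condition with compound alone and no growth modifier present; test concentration not given here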; conditions: S. pombe 972 growth, higher = more signal, called active from +8 up or from −8 down
[14] = S. cerevisiae growth modulation with rapamycin, primary screen, strain BY4716, OD600, 96 h (AID 1091); conditions: higher = more signal, called active from +8 up or from −8 down; note: test concentration not given here
[15] = target: Torsin-1A-interacting protein 2 (Homo sapiens) (UniProt Q8NFQ8); assay: LULL1 binders on small-molecule microarray, primary screen, cell lysate, human LULL1 lysate, 635/667 nm fluorescence (AID 1092); conditions: hLULL1 lysate binding, 635 nm fluorescence, higher = more signal;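 note: probe is lysate of COS7 cells overexpressing human LULL1; score merges per-feature 667 nm fluorescence with signal-to-noise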
Torsin-1A-interacting protein 2 (Homo sapiens), sequence (Q8NFQ8 whole entry, looked up): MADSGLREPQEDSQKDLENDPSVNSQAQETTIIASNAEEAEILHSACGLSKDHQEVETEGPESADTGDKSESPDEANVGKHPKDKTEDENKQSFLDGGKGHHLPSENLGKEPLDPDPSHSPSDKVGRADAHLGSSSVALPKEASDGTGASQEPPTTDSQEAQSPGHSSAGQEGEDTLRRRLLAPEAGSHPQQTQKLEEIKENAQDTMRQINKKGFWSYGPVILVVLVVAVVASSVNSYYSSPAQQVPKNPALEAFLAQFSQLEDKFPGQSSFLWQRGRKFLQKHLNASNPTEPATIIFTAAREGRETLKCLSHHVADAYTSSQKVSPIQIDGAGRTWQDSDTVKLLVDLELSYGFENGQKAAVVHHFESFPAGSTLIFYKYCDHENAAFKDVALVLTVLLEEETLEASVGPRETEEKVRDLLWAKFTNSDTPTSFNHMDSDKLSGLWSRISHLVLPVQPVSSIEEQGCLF

[16] = E. coli growth modulation, two-sided OD650, primary screen, E. coli filamentation project, strain DRC41, 24 h (AID 1093); conditions: OD650, 24 h, higher = more signal, called active from +8 up or from −8 down;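 note: MC1000 strain lacking acrAB efflux and sulA so SOS filamentation is blocked; test concentration not given here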
[17] = small-molecule microarray binders of probe aLefty2, primary screen, biochemical, biotinylated probe, 635/667 nm fluorescence (AID 1094); conditions: higher = more signal;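 note: score merges spot fluorescence near 667 nm with spot signal-to-noise ratio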
[18] = tested on: Noggin (protein binding on small-molecule microarray); assay: Noggin binders on small-molecule microarray, primary screen, biochemical, 635/667 nm fluorescence (AID 1095); conditions: 635 nm fluorescence, higher = more signal;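 note: score merges 667 nm feature fluorescence with signal to noise over triplicate slides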
[19] = target: Neurogenic locus notch homolog protein 3 (Homo sapiens) (UniProt Q9UM47); assay: NOTCH3 binders on small-molecule microarray, primary screen, biochemical, 635/667 nm fluorescence (AID 1096); conditions: NOTCH3 binding, 635 nm fluorescence, higher = more signal
[20] = small-molecule microarray binders of probe aEGFR, primary screen, biochemical, biotinylated probe, 635/667 nm fluorescence (AID 1097); conditions: higher = more signal;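 note: probe is a biotinylated anti-EGFR antibody binding compounds printed on slides; score combines fluorescence near 667 nm and signal to noise of each spot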

Row | Compound | composite z-score [1] | composite z-score [2] | composite z-score [3] | composite z-score [4] | composite z-score [5] | composite z-score [6] | composite z-score [7] | z-score [8] | composite z-score [9] | composite z-score [10] | composite z-score [11] | z-score [12] | z-score [13] | z-score [14] | composite z-score [15] | z-score [16] | composite z-score [17] | composite z-score [18] | composite z-score [19] | composite z-score [20]
1 | CC(C)C(CO)N1C(=O)[C@]2(C)C3C(=O)OCCC/C=C\[C@H]3OC23C=CCN(c2ccc(Cl)cc2)C(=O)[C@@H]13 (stereo not given in full) | 0.0972 | -0.481 | -0.101 | -0.17 | -0.689 | 0.344 | 1.11 | 0.0186 (inactive) | 0.0043 | -0.0994 | 0.88 | -0.579 (inactive) | -1.14 (inactive) | -0.268 (inactive) | 3.28 | -0.718 (inactive) | -0.0458 | -0.608 | 0.0253 | -0.155
2 | NC(=O)NCC#Cc1ccc2c(c1)[C@]1(C(=O)N2)[C@H](C(=O)O)[C@H]2C(=O)O[C@H](c3ccccc3)[C@H](c3ccccc3)N2[C@@H]1c1ccccc1OCCO | 0.991 | 0.396 | -0.0749 | 0.776 | 0.231 | 1.99 | 1.01 | -0.765 (inactive) | 0.734 | 0.291 | 1.43 | -1.39 (inactive) | -1.19 (inactive) | -0.675 (inactive) | 1.43 | 3.22 (inactive) | 0.857 | 1.01 | 1.11 | 0.0223
3 | COc1cc2c(cc1OC)CN(C(=O)[C@H]1[C@@H]3C(=O)O[C@@H](c4ccccc4)[C@@H](c4ccccc4)N3[C@@H](c3ccc(OCCO)cc3)[C@]13C(=O)Nc1ccc(C#CCCO)cc13)CC2 | -0.0463 | 0.853 | 0.0746 | 0.844 | 1.43 | 1.39 | 0.874 | -0.0164 (inactive) | 0.707 | 0.305 | 1.54 | 2.48 (inactive) | 1.55 (inactive) | 5.29 (inactive) | 2.87 | 0.314 (inactive) | 0.0448 | 1.14 | 1.06 | -0.0069
4 | COc1ccc(CCNC(=O)[C@@]2(Sc3ccc(C)cc3)CC(=O)N(Cc3cc(C(F)(F)F)cc(C(F)(F)F)c3)[C@@H]2c2ccc(CO)cc2I)cc1 | 0.332 | -0.671 | -0.0894 | -0.0189 | -0.632 | 0.899 | 1.07 | 0.214 (inactive) | 0.582 | -0.271 | 1.46 | -2.62 (inactive) | -3.09 (inactive) | 2.1 (inactive) | 1.94 | 0.152 (inactive) | -0.0208 | -0.299 | -0.0768 | -0.24
5 | C=CCC(OC(C)=O)[C@@H]1[C@@H](N(Cc2ccc(-c3ccccc3)cc2)C(=O)c2cccc3ccccc23)c2cc(OCCCO)ccc2N1C(=O)Cc1ccc2ccccc2c1 (stereo not given in full) | -0.144 | 0.407 | -0.0445 | 0.237 | -0.101 | -0.278 | -0.621 | -0.873 (inactive) | -0.0377 | 0.154 | -0.419 | -0.554 (inactive) | -0.691 (inactive) | -0.311 (inactive) | 0.95 | 0.153 (inactive) | -0.0407 | 0.514 | -0.377 | -0.123
